Reference: PubChem BioAssay (EPA / NIEHS)
Values joined by “and” are separate entries in the source; they are usually repeats but may differ in a detail not shown here. Equal values may be shown once. Records with an inconclusive call do not appear. Some structures have more than one record in an assay (separate samples or runs), and their calls can disagree. Active and inactive are the calls of the source. Rule for the calls, unless noted: active = hit-call score of the fitted dose curve at least 0.9, where 1 is the maximum; inactive = score below 0.9.

Columns and labels:
[1] = read-out: Monocyte Chemoattractant Protein-1 (MCP1), CCL2 (gene 6347); assay: BSK_LPS_MCP1: BioMAP Diversity Plus: LPS Assay for Monocyte Chemoattractant Protein-1 (MCP1) Biomarker Activity (AID 2283081); details: primary human HUVEC with PBMC; actives raise or lower the signal;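 for AC50: secreted MCP-1 protein quantified by ELISA in culture supernatant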
Summary of the method: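 Human endothelial–PBMC co-cultures were dosed with chemical, then LPS-driven MCP-1 levels were quantified by ELISA at 24 h. Activity in either direction was fitted versus DMSO negative control.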

[2] = BSK_LPS_PGE2: BioMAP Diversity Plus: LPS Assay for Prostaglandin E2 (PGE2) Biomarker Activity (AID 2283082); details: primary human HUVEC with PBMC; actives raise or lower the signal;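 for AC50: secreted prostaglandin E2 measured by ELISA in LPS-stimulated co-culture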
Summary of the method: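 ELISA read-out of PGE2 from human umbilical vein endothelial cells co-cultured with peripheral blood mononuclear cells under LPS, 24 h post-dose. Gain or loss of signal scored relative to DMSO baseline.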

[3] = read-out: Macrophage colony-stimulating factor (MCSF), CSF1 (gene 1435); assay: BSK_LPS_MCSF: BioMAP Diversity Plus: LPS Assay for Macrophage colony-stimulating factor (MCSF) Biomarker Activity (AID 2283083); details: primary human HUVEC with PBMC; actives raise or lower the signal
Summary of the method: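 ELISA readout of M-CSF after 24 h compound exposure in a human endothelial/PBMC co-culture. Activity, in either direction, is fitted relative to DMSO vehicle.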

[4] = read-out: Tissue Factor, F3 (gene 2152); assay: BSK_LPS_TissueFactor: BioMAP Diversity Plus: LPS Assay for Tissue Factor Biomarker Activity (AID 2283084); details: primary human HUVEC with PBMC; actives raise or lower the signal
Summary of the method: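 ELISA signal for cell-surface Tissue Factor (CD142) was read 24 h after compound dosing of an LPS-stimulated human endothelial–PBMC primary co-culture. Gain or loss of signal was scored relative to DMSO.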

[5] = read-out: Tumor necrosis factor (Homo sapiens) (UniProt P01375); assay: BSK_LPS_TNFa: BioMAP Diversity Plus: LPS Assay for Tumour Necrosis Factor alpha (TNFa) Biomarker Activity (AID 2283085); details: primary human HUVEC with PBMC; actives raise or lower the signal;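 for AC50: TNFa protein level quantified by ELISA in the co-culture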
Summary of the method: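 HUVEC/PBMC co-culture, LPS-stimulated; 24 h post-dose; TNFa by ELISA; gain or loss of signal fitted bidirectionally vs DMSO baseline.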

[6] = read-out: Vascular cell adhesion molecule 1 (VCAM1), VCAM1 (gene 7412); assay: BSK_LPS_VCAM1: BioMAP Diversity Plus: LPS Assay for Vascular cell adhesion molecule 1 (VCAM1) Biomarker Activity (AID 2283086); details: primary human HUVEC with PBMC; actives raise or lower the signal
Summary of the method: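 ELISA read-out of VCAM-1 at 24 h post-dosing in an LPS-driven HUVEC/PBMC primary human co-culture; gain or loss of signal fitted bidirectionally against DMSO baseline. Cytotoxicity tracked in parallel cultures by SRB total-protein staining.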

[7] = read-out: CD40, CD40 (gene 958); assay: BSK_SAg_CD40: BioMAP Diversity Plus: SAg Assay for CD40 Biomarker Activity (AID 2283088); details: primary human HUVEC with PBMC; actives raise or lower the signal
Summary of the method: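 Compounds were dosed onto a human primary endothelial–PBMC co-culture, and after 24 h CD40 was quantified by ELISA using a fluorescence signal. Activity in either direction was fitted relative to DMSO.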

[8] = read-out: CD69, CD69 (gene 969); assay: BSK_SAg_CD69: BioMAP Diversity Plus: SAg Assay for CD69 Biomarker Activity (AID 2283089); details: primary human HUVEC with PBMC; actives raise or lower the signal;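 for AC50: cell surface CD69 protein quantified by ELISA with fluorescence detection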
Summary of the method: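 Values derive from bidirectional fitting relative to DMSO vehicle. Cells: umbilical vein endothelium plus peripheral blood mononuclear cells, treated 24 h before fluorescent ELISA for CD69.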

[9] = read-out: Monocyte Chemoattractant Protein-1 (MCP1), CCL2 (gene 6347); assay: BSK_SAg_MCP1: BioMAP Diversity Plus: SAg Assay for Monocyte Chemoattractant Protein-1 (MCP1) Biomarker Activity (AID 2283090); details: primary human HUVEC with PBMC; actives raise or lower the signal
Summary of the method: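 Values derive from bidirectional fitting of ELISA-measured MCP1 against DMSO controls. Readings were taken 24 h after dosing human vascular endothelial cells co-cultured with peripheral blood mononuclear cells under superantigen stimulation.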

[10] = read-out: E-selectin (Homo sapiens) (UniProt P16581); assay: BSK_SAg_Eselectin: BioMAP Diversity Plus: SAg Assay for Eselectin Biomarker Activity (AID 2283091); details: primary human HUVEC with PBMC; actives raise or lower the signal
Summary of the method: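 Co-culture: HUVEC + PBMC. Dose compound; 24 h. ELISA for E-selectin. Bidirectional fit vs DMSO.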

[11] = read-out: Monokine induced gamma interferon (MIG), CXCL9 (gene 4283); assay: BSK_SAg_MIG: BioMAP Diversity Plus: SAg Assay for Monokine induced gamma interferon (MIG) Biomarker Activity (AID 2283092); details: primary human HUVEC with PBMC; actives raise or lower the signal
Summary of the method: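 Values reflect bidirectional fitting of ELISA-measured MIG against DMSO vehicle, taken 24 h after dosing of a co-culture of human umbilical vein endothelial cells and peripheral blood mononuclear cells.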

[12] = BSK_SAg_PBMCCytotoxicity: PBMC Cytotoxicity Assessment in the BioMAP Diversity Plus: SAg Assay (AID 2283093); details: primary human HUVEC with PBMC;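 note: fitted both ways against DMSO so a hit may be loss or gain of signal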;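 for AC50: PBMC superantigen activated with SEB plus TSST-1 one hour after compound addition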
Summary of the method: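 PBMC viability by Alamar Blue reduction, fluorescence read at 546/580 nm after 6 h dye exposure. Cells were dosed 1 h before SEB plus TSST-1 activation (20 ng/mL final each), then held 90 h; endothelial/PBMC human co-culture.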

[13] = read-out: Interleukin-8 (IL8), CXCL8 (gene 3576); assay: BSK_SAg_IL8: BioMAP Diversity Plus: SAg Assay for Interleukin-8 (IL8) Biomarker Activity (AID 2283094); details: primary human HUVEC with PBMC; actives raise or lower the signal
Summary of the method: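 HUVEC/PBMC co-culture, 24 h post-dose; IL-8 by ELISA. Gain or loss of signal fitted bidirectionally vs DMSO baseline.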

[14] = BSK_SAg_Proliferation: Cell Proliferation Assessment in the BioMAP Diversity Plus: SAg Assay (AID 2283095); details: primary human HUVEC with PBMC;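 note: relative cell number as total protein by SRB absorbance in sub-confluent culture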
Summary of the method: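 HUVEC/PBMC co-culture, 96-well. TCA-fixed (10%), 0.1% SRB stain, A560 at 96 h. Protein content used as viability readout; bidirectional fitting vs DMSO control.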

[15] = BSK_SAg_SRB: Viability Assessment in the BioMAP Diversity Plus: SAg Assay (AID 2283096); details: primary human HUVEC with PBMC;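 note: cells read one day after compound addition; hits may be either gain or loss of signal compared with DMSO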
Summary of the method: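 Compounds were added to a human vascular co-culture of umbilical vein endothelium and PBMC. After 24 h, parallel cultures were fixed with 10% TCA, stained with 0.1% sulforhodamine B and read at 560 nm. Gain or loss of signal was fitted relative to DMSO.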

[16] = read-out: CD38, CD38 (gene 952); assay: BSK_SAg_CD38: BioMAP Diversity Plus: SAg Assay for CD38 Biomarker Activity (AID 2283087); details: primary human HUVEC with PBMC; actives raise or lower the signal
Summary of the method: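 Measures CD38 on a human endothelial/PBMC co-culture driven by SEB and TSST-1, 24 h after compound exposure, using ELISA with fluorescence detection; DMSO defines baseline for bidirectional curve fitting.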

[17] = target: human CYP2D6, CYP2D6 (gene 1565) (UniProt P10635); assay: NVS_ADME_hCYP2D6: NovaScreen (NVS) CYP450-related Enzyme Activity (ADME) Assay for human CYP2D6 (AID 2283107; active = hit-call score of the fitted dose curve at least 0.9, where 1 is the maximum)
Summary of the method: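 Insect-cell recombinant enzyme + fluorogenic substrate, cell-free; 1 h incubation; fluorescence intensity readout. Acetonitrile = neg. ctrl/baseline. Single-point 10 uM, duplicate; follow-up concentration series.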

[18] = target: human CYP2C9, CYP2C9 (gene 1559) (UniProt P11712); assay: NVS_ADME_hCYP2C9: NovaScreen (NVS) CYP450-related Enzyme Activity (ADME) Assay for human CYP2C9 (AID 2283108; active = hit-call score of the fitted dose curve at least 0.9, where 1 is the maximum)
Summary of the method: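 Recombinant human CYP2C9 expressed in SF9 cells, fluorogenic substrate, fluorescence read 0.75 h after dosing. Chemicals first run in duplicate at 10 uM, with actives followed in concentration series; loss of signal versus acetonitrile baseline.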

Measured: AC50

Chain of E-selectin (Homo sapiens) (P16581 whole entry, looked up): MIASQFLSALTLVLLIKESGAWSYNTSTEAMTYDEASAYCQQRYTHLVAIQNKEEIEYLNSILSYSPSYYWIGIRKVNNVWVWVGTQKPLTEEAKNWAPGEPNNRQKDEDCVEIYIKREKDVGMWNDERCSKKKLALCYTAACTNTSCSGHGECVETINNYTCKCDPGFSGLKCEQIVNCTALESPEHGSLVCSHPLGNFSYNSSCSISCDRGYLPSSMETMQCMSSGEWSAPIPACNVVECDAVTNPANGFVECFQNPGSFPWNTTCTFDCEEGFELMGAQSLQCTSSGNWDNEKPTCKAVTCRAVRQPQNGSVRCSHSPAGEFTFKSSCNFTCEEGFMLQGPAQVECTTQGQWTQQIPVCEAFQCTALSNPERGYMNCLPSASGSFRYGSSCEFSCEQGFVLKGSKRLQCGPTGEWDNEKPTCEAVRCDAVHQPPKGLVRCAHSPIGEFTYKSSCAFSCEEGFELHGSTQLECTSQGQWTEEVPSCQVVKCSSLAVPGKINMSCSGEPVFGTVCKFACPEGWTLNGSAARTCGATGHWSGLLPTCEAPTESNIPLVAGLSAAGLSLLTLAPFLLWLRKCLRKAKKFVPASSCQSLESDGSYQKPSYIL
Chain of Tumor necrosis factor (Homo sapiens) (P01375 whole entry, looked up): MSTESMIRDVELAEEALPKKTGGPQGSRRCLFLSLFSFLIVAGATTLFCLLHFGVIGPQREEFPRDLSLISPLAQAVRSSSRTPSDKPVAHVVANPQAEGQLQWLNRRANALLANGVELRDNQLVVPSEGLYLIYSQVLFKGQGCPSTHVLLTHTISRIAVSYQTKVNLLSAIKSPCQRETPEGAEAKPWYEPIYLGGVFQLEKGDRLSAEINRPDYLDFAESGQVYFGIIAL
Chain of human CYP2D6, CYP2D6 (gene 1565) (P10635 whole entry, looked up): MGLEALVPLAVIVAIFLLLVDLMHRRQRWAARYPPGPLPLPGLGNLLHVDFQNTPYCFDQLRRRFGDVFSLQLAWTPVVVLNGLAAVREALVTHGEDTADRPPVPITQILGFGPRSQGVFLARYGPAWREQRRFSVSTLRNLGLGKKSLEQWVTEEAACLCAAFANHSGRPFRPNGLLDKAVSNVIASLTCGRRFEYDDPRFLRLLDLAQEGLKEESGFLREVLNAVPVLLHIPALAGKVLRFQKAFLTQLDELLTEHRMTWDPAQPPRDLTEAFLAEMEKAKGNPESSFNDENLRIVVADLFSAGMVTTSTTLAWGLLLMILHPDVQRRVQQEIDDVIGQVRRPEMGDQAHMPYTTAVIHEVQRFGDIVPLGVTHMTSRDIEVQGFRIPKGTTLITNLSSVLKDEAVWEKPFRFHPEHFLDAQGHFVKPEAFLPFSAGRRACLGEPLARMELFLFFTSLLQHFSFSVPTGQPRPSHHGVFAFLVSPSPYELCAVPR
Chain of human CYP2C9, CYP2C9 (gene 1559) (P11712 whole entry, looked up): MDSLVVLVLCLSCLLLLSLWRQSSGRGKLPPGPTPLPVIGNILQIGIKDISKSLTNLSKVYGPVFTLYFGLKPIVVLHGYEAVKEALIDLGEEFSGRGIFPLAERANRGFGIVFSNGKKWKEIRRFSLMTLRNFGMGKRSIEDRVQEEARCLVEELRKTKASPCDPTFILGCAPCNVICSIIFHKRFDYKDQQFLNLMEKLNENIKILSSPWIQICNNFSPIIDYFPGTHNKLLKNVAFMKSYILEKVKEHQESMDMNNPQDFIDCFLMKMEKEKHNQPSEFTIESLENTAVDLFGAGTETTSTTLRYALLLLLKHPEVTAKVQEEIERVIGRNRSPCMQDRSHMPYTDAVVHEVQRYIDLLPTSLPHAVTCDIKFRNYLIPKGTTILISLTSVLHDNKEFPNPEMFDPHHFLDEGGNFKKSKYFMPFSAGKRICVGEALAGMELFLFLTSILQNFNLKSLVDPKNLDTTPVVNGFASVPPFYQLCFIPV

CCC[CH2][Sn]([Cl])([CH2]CCC)[CH2]CCC
inactive: [2]
active: [1] 148 nM | [3] 0.615 µM | [4] 148 nM | [5] 0.248 µM | [6] 0.148 µM | [7] 148 nM | [8] 148 nM | [9] 0.148 µM | [10] 0.148 µM | [11] 148 nM | [12] 0.148 µM | [13] 0.148 µM | [14] 0.148 µM | [15] 0.148 µM

Oc1ccccc1Cl
inactive: [1] | [2] | [3] | [4] | [5] | [6] | [16] | [7] | [8] | [9] | [10] | [11] | [12] | [13] | [14] | [15]

O=Cc1ccco1
inactive: [1] | [2] | [3] | [4] | [5] | [6] | [16] | [7] | [8] | [9] | [10] | [11] | [12] | [13] | [14] | [15]

COC(=O)c1ccccc1N
inactive: [1] | [2] | [3] | [4] | [5] | [6] | [16] | [7] | [8] | [9] | [10] | [12] | [13] | [14] | [15]

CCCCCCCCOC(=O)c1ccc(C(=O)OCCCCCCCC)c(C(=O)OCCCCCCCC)c1
inactive: [1] | [2] | [3] | [4] | [5] | [6] | [7] | [8] | [9] | [10] | [11] | [12] | [13] | [14] | [15]

CO[C@@H]1[C@H](OC(=O)NC(=O)CCl)CC[C@]2(CO2)[C@H]1[C@@]1(C)O[C@@H]1CC=C(C)C
inactive: [1] | [4] | [8] | [9] | [11] | [12] | [15]
active: [2] 6.2 µM | [3] 3.16 µM | [5] 10 µM | [6] 7.31 µM | [16] 6.2 µM | [7] 7520 nM | [10] 3.89 µM | [13] 2.58 µM | [14] 2.45 µM

O=C(N[C@H](c1ccccc1)[C@@H]1CN2CCC1CC2)c1c(Cl)ccc(C(F)(F)F)c1Cl
inactive: [1] | [3] | [4] | [5] | [7] | [9] | [10] | [11] | [15]
active: [2] 4.3 µM | [6] 17.7 µM | [16] 29.7 µM | [8] 29700 nM | [12] 14.7 µM | [13] 20.2 µM | [14] 29.7 µM | [17] 3.5 µM

CCCCOC(=O)c1ccccc1C(=O)OCc1ccccc1
inactive: [1] | [3] | [4] | [5] | [7] | [8] | [9] | [10] | [11] | [12]
active: [2] 8.72 µM | [6] 10.7 µM | [13] 20 µM | [14] 20 µM | [15] 10.8 µM

CCNS(=O)(=O)C(F)(F)C(F)(F)C(F)(F)C(F)(F)C(F)(F)C(F)(F)C(F)(F)C(F)(F)F
inactive: [1] | [2] | [3] | [4] | [5] | [6] | [9] | [10] | [12] | [13] | [15]
active: [1] 48.8 µM and 51.7 µM | [3] 49 µM | [5] 1.1 µM | [6] 30 µM | [7] 12.2 µM and 36.6 µM and 30.4 µM | [8] 5.71 µM and 24.7 µM and 20.2 µM | [9] 48.7 µM | [10] 30 µM | [12] 48 µM | [13] 30 µM | [14] 19.3 µM and 45 µM and 23.6 µM | [15] 43.3 µM and 51.2 µM | [18] 226 nM

Nc1ccc([N+](=O)[O-])cc1
inactive: [1] | [2] | [3] | [4] | [5] | [6] | [16] | [7] | [8] | [9] | [10] | [12] | [13] | [14] | [15]

CCN(CC)CCO
inactive: [1] | [2] | [3] | [4] | [5] | [6] | [16] | [7] | [8] | [9] | [10] | [11] | [12] | [13] | [14] | [15]

C1=Cc2cccc3cccc1c23
inactive: [1] | [2] | [3] | [4] | [5] | [6] | [16] | [7] | [8] | [9] | [10] | [12] | [13] | [14] | [15]

COC(=O)Nc1nc2ccccc2[nH]1
inactive: [1] | [2] | [4] | [5] | [16] | [7] | [8] | [9] | [10] | [11] | [12] | [13]
active: [3] 7.04 µM | [6] 11.3 µM | [14] 11.2 µM | [15] 9.84 µM

N#CC(Br)Br
inactive: [1] | [2] | [3] | [4] | [5] | [6] | [16] | [7] | [8] | [9] | [10] | [11] | [12] | [13] | [14] | [15]
